High-throughput results: PubChem, National Center for Advancing Translational Sciences (NCATS)
FMDV antiviral = antivirals against foot and mouth disease virus. FMDV antiviral cell-based qHTS. Potency, µM (highest dose often 57.9 µM), without a hit: at the highest dose activity change, negative = inhibition, hits mostly inhibitors. actives 1.2% (n = 410,000). AID 1159524; calls by dose curve; tested in HEK293T cells; also: read-out not given here; potency is read from the fitted curve at half-maximal effect; % is scaled to controls: 0 for no effect and ±100 for the full control effect; nearly all actives have a fitted effect of over 45% in size
Shiga inhibitor = inhibitors of Shiga toxin in Vero cells. Vero cells, Shiga toxin protein synthesis inhibition reporter. actives 9.2% (n = 290,000). inhibition, % at 38.7 µM. AID 2315; in the data active = inhibition mostly above about 28%, no sharp cut-off; inactive = mostly below about 43%; also: 0% is about no effect
CHX counter = counter-screen hit for Shiga toxin inhibitors, cycloheximide | max response, % | actives 12% (n = 300,000) | AID 2314 | cell reporter, cycloheximide protein synthesis inhibition counterscreen; in the data active = max response mostly above about 13%, no sharp cut-off; inactive = mostly below about 14%; also: read at 38.3 µM for the half of the compounds with a filed dose; 0% is about no effect
HCV inh = blocks hepatitis C virus; Potency, µM (highest dose often 41.8 µM), inactives show at the top dose activity change, negative = inhibition, hits mostly inhibitors; AID 651820; actives 3.4% (n = 340,000); Huh7.5.1 HCVcc-Cre infection, luciferase reporter, 44 h; active = well fitted inhibition curve with a large enough effect; inconclusive = small, poorly fitted or top-dose-only effect, or another doubt; inactive = no such curve, though single readings can be large or run the other way; also: potency is read from the fitted curve at half-maximal effect; % is scaled to controls: 0 for no effect and ±100 for the full control effect
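Cells seeded at 1,000/well and cultured 4 h, then compounds added followed by HCVcc-Cre virus (~0.5 moi). After 44 h further culture, luciferase substrate was added, plates held 15 min at room temperature, and luminescence read for 15 sec.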
MARV entry inh = inhibitors of Marburg virus binding or cell entry; Potency, µM (highest dose often 37.8 µM), inactives show at the highest dose activity change, negative = inhibition, hits mostly inhibitors; Marburg virus pseudotyped entry inhibition, cell reporter; actives 1.8% (n = 300,000); calls by dose curve; tested in HEK293 cells; also: potency is read from the fitted curve at half-maximal effect; % is scaled to controls: 0 for no effect and ±100 for the full control effect
LASV entry inh = Lassa virus entry inhibition. Lassa virus pseudotype entry inhibition, cell reporter. actives 1.2% (n = 300,000). Potency, µM (highest dose often 37.9 µM), without a hit: at the highest dose activity change, negative = inhibition, hits mostly inhibitors; calls by dose curve; tested in HEK293 cells; also: potency is read from the fitted curve at half-maximal effect; % is scaled to controls: 0 for no effect and ±100 for the full control effect; nearly all actives have a fitted effect of over 50% in size
Starred values were filed as active, the others as inactive; u = inconclusive; x = not tested or not shown; + = active, no number; [ ] = another dose, or the depositor's remark. A selection: hits, their analogues and other compounds. The true share with any hit is near 13%.

SMILES | FMDV antiviral | Shiga inhibitor | CHX counter | HCV inh | MARV entry inh | LASV entry inh
COC(=O)c1cc(OC)c(OC)cc1NCC(=O)Nc1ccc(OC)c(OC)c1 | u | 18 | -4 | u | u | 7%
COc1ccccc1N1CCN(C(=O)C2CCCN(S(=O)(=O)c3ccc4c(c3)CCCN4C(C)=O)C2)CC1 (configuration not stated) | 28µM* | -18 | 2 | 10µM* | 11µM* | u
COc1cc(C)ccc1OCCOc1cc(C)ccc1Cl | -11% | 26 | 7 | u | u | 7%
Cn1nnnc1SCC(=O)NC(C)(C)C | -10% | 23 | -3 | 9% | 8%[46.1 µM] | 10%
COc1cc(/C=N/NC(=O)C(=O)NCc2cccnc2)cc(OC)c1OC | -5% | 1 | -1 | 9% | -15% | -6%
Cc1cccc(C)c1NC(=O)Nc1ccc2c(c1)OCO2 | 16% | 38 | 27 | 5% | 10%[46.1 µM] | 24%
CCOC(=O)Cc1cc(=O)n2[nH]c(-c3ccccc3)cc2n1 | x | -3 | -2 | 15% | 1% | 1%
CC(C)CN(C(=O)c1ccc(=O)n(C)n1)c1nc2ccccc2s1 | 19% | 17 | 15* | 0% | 24% | u
CC(C)c1[nH]c(=O)c(C#N)c2c1COC(C)(C)C2 | 14% | -11 | -1 | 6% | 8% | -2%
Cc1ccc(C(=O)C(NC(=O)c2ccco2)N2CCOCC2)cc1 (configuration not stated) | 42% | 53* | 39* | 2% | -2% | -19%
CCN1CCN(c2ccc(S(=O)(=O)N3CCCCC3)cc2NC(=O)/C=C/c2ccc(OC)c(OC)c2)CC1 | -15% | x | x | 2% | u | 17%
COc1cc2[nH]c3c(N4CCN(c5ccccn5)CC4)ncnc3c2cc1OC | 18µM* | -8 | -4 | 6.3µM* | 10µM* | u
CCN(CC(=O)Nc1ccc(NC(C)=O)cc1)C(=O)/C=C/c1ccco1 | -3% | x | x | 31% | 7% | -4%
Fc1ccc(-c2cn3cc(Cc4ccccc4)sc3n2)cc1 | 13µM* | x | x | x | u | u
COc1cc(/C=N/NC(=O)c2cccc([N+](=O)[O-])c2)ccc1OCc1ccccc1 | 17% | -16 | 2 | u | -23% | 6%
Cc1ccc(COc2ccccc2-c2cc(C(=O)N/N=C/c3cccnc3)[nH]n2)cc1 | u | -8 | 0 | u | u | 8.9µM*
O=S(=O)(c1cc(C(F)(F)F)ccc1Cl)N1CCN(c2ncnc3ccccc23)CC1 | u | x | x | 14µM* | -28% | u
CCN1CCN(c2ccc(S(=O)(=O)N3CCCCC3)cc2NC(=O)COc2ccc(Cl)c(C)c2)CC1 | -13% | -4 | 1 | 11µM* | u | -2%[46.1 µM]
Cc1ccccc1NC(=O)C(=O)NCC(c1ccc2c(c1)OCO2)N1CCN(c2ccccc2)CC1 (configuration not stated) | -11% | x | x | x | x | 10µM*
CC(=O)Oc1ccccc1/C=C/c1nc2ccccc2c(=O)o1 | u | -6 | 4 | 7% | u | 2µM*
Cc1ccn2c(=O)cc(COc3ccc(NC(=O)c4ccccc4F)cc3)nc2c1 | -8% | x | x | x | x | -14%[46.1 µM]
COc1ccccc1CCC(=O)N1CCOc2c(cc(-c3cnc4ccccc4c3)cc2OC)C1 | -9% | x | x | x | x | x
Cc1cccc(NC(=S)NCc2ccccn2)c1 | 55% | 42 | 28 | -11% | 6% | 16%
CCc1ccc(NC(=O)NCc2ccccn2)cc1 | 15% | 46* | 43* | 2% | x | x
CCc1nc2c(cnn2-c2ccc(Cl)cc2)c(=O)n1-c1ccc2c(c1)OCCO2 | u | -8 | -1 | u | 4% | 27%
SMILES | FMDV antiviral | Shiga inhibitor | CHX counter | HCV inh | MARV entry inh | LASV entry inh
Cc1cc(C(C)(C)C)c(O)c(C(C)(C)C)c1 | -4% | -4 | 1 | -7% | x | x
C/C(=N\NC(=O)c1ccc(NS(=O)(=O)c2cccs2)cc1)c1ccc(C(C)(C)C)cc1 | -21% | -3 | -1 | 7.1µM* | u | u
CN1C2C=C(N(CCc3ccccc3)C(=O)c3ccc(Cl)cc3)CC1CC2 (configuration not stated) | 6% | 35 | -3 | -8% | u | 3%
Cc1csc(=O)n1CC(=O)OCC(=O)c1c(N)n(CC(C)C)c(=O)n(C)c1=O | 0% | x | x | -21% | -6%[46.1 µM] | -11%
O=c1[nH]c2cc(Cl)ccc2n(CCNc2ncc(C(F)(F)F)cc2Cl)c1=O | -13% | -26 | -7 | -4% | 30% | 6%
O=C(O)C1CC(c2ccccc2)=NO1 (configuration not stated) | -10% | -7 | -1 | 8% | -6% | 6%
CC(=Nc1ccc(C)cc1C)c1sc2ccccc2c1O | -24% | 119* | 37* | u | x | x
O=C(CC(c1ccccc1)c1ccco1)N1CCCCC1 (configuration not stated) | x | -25 | 3 | x | x | x
O=C(Nc1ccnn1C1CCN(Cc2ccc(Cl)cc2)CC1)C1CCCC1 | -16% | -5 | -3 | -13% | -10% | -2%
COc1cc(OC)c(C(=O)OCC(=O)Nc2cc(C)on2)cc1OC | 0% | -13 | 1 | -8% | -1%[46.1 µM] | -23%
Cn1nnnc1NC(=O)c1ccccc1Cl | -24% | -16 | -2 | 12% | x | x
COc1ccc(-c2csc3ncnc(Nc4cccc(OC)c4)c23)cc1 | 0% | x | x | x | x | -18%[46.1 µM]
CN(C)c1nc(-c2ccc([N+](=O)[O-])cc2)cs1 | 17% | 78 | 21* | u | -2% | -8%
CN(C)CCNc1ncnc2c1ncn2[C@H]1CN(C)C[C@@H](CO)O1 | -15% | x | x | x | x | x
Cc1oc(C(C)(C)C)cc1C(=O)N1CCN(c2ncccc2C(F)(F)F)CC1 | -23% | -5 | 0 | -2% | -2% | -23%
O=C1CSC(=S)N1/N=C/c1ccc2c(c1)OCCO2 | u | 57* | 35* | 3% | u | 5%[46.1 µM]
Cc1cc(C)n2nc(C(=O)N/N=C/c3cccc(Cl)c3)nc2n1 | 12% | 34 | 9.4* | 5% | 17%[46.1 µM] | 17%[46.1 µM]
CNc1ccc2oc(C[C@H]3O[C@]4(CC[C@H]3C)O[C@H]([C@H](C)C(=O)c3ccc[nH]3)[C@H](C)C[C@H]4C)nc2c1C(=O)O | -12% | x | x | x | 0.71µM* | x
CC(C)Sc1nc(N)nc(-c2cccs2)c1C#N | 35% | 105* | 33* | u | u | 14%
C=Cc1cccc(NC(=O)COc2ccccc2)c1 | 34% | 41 | 35* | u | 18% | 8%
CCN(CC)c1ccc2cc(C(N)=O)c(=O)oc2c1 | x | 12 | 23* | -24% | 4% | 10%
Cc1ccc(CNC(=O)c2cc(-c3ccc(C)c(C)c3)nc3ccccc23)cc1 | -13% | x | x | x | x | -5%[46.1 µM]
CCc1ccc(N2C=C(C(=O)OC)C(c3ccccc3F)C(C#N)=C2N)cc1 (configuration not stated) | -19% | x | x | x | x | x
O=C(c1cccs1)c1cn(CCOc2ccccc2F)c2ccccc12 | -8% | x | x | x | u | 20%[46.1 µM]
